Source: PubChem (National Center for Advancing Translational Sciences (NCATS))
This is a sample that favours compounds with a hit; in the whole collection about 8% have one here.
VP16 counter: Gal4-VP16 reporter inhibition counter-screen. 310,000 tested, 3.5% active. AID 2546. Potency, µM (top dose mostly 53.6 µM), most hits filed as inhibitors. Drosophila S2 Gal4-VP16 UAS-luciferase, luminescence, 20 h;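 note: Gal4-VP16 expression switched on by copper sulfate through the metallothionein promoter; nearly all actives have a fitted effect of over 50% in size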
RORg inh: inhibitors of mouse ROR gamma transcriptional activity | Drosophila S2 Gal4-RORgamma UAS-luciferase reporter, 20 h | Potency, µM (top dose mostly 53.6 µM), usual class: inhibitors | 310,000 tested, 5.4% active | AID 2551; note: nearly all actives have a fitted effect of over 60% in size
Target sequence (P51450 whole entry, looked up, the tested form may be a part): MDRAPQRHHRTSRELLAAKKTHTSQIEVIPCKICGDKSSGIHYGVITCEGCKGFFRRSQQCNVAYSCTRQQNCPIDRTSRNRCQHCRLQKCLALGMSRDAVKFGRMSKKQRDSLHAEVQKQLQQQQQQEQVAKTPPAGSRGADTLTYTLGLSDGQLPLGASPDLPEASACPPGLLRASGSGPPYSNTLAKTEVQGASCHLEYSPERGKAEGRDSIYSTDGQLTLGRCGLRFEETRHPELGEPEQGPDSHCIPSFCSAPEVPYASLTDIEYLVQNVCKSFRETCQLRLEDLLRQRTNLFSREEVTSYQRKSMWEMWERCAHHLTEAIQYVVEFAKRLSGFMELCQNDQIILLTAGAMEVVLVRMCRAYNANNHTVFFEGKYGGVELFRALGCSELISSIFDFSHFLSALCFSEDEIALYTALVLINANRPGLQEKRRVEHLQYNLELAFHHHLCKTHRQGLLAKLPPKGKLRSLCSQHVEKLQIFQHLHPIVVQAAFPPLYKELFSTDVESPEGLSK
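Drosophila S2 cells stably expressing Gal4-DBD/mouse RORγ fusion under metallothionein promoter plus UAS-luciferase; compound 1 h, then 700 uM CuSO4 induction for 20 h at ambient temperature; inhibition read as reduced luminescence.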
TSHR antagonist: human thyrotropin receptor antagonism; 330,000 tested, 0.2% active; activity change, negative = inhibition, % at 11.5 µM; TSHR-expressing cells, TSH-stimulated cAMP HTRF, 2 h; active compounds read low; P16473;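 active = activity change below a set negative limit, meaning inhibition stronger than a set level, cut at about -70% in these data; inconclusive = activity change between two set negative limits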
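Competitive HTRF cAMP read-out (cryptate anti-cAMP antibody, cAMP-d2; 30 min, room temperature) in freshly harvested TSHR cells. Compounds added before TSH at EC80 (4nM final), followed by 2 hours' incubation at 37 deg C.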
ELG1 DNA repair: blocks ELG1-dependent DNA repair in HEK293T cells | HEK293T ELG1-luciferase reporter, luminescence, 16 h; DNA damage induced by 5-fluorouridine | Potency, µM (top dose mostly 46.1 µM), usual class: inhibitors | 330,000 tested, 2.3% active | AID 504467; note: nearly all actives have a fitted effect of over 55% in size
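Cells (2,000 per well) received 5-fluorouridine plus test compound or DMSO and were incubated 16 hr at 37 °C, 5% CO2. Luciferase activity was read by luminescence 30 min after ONE-Glo addition; signal suppression marked inhibition of damage-induced ELG1 function.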
FBPA coupling cs: inhibits coupling enzyme system, counter-screen for aldolase hits | coupling enzyme system counterscreen, AmpLite Red fluorescence | activity change, negative = inhibition, % at 58.2 µM, hits read low | 290,000 tested, 0.67% active; in the data active = activity change below about -30%
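Activity here indicates interference with the coupling reaction, not aldolase inhibition. Compounds at 57.5 uM final met coupling enzymes for 10 min at RT; substrate and AmpLite Red detection followed, with a 525/598 nm fluorescence read after 20 min.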
Of the large screens only hits and unclear results are named; the others gave an inactive call. Unless noted, calls come from the whole dose curve; as a rule, active = well fitted curve in the direction sought with a large enough effect; inconclusive = small, poorly fitted or top-dose-only effect, or another doubt; inactive = no such curve, though single readings can be large; an effect the other way counts as inactive or inconclusive.

S=c1[nH]nc(-c2ccncc2)n1CC1CCCO1 (stereo not drawn)	none
O=C1c2ccccc2-c2nnc(-c3ccccc3)cc21	VP16 counter 11µM, RORg inh 8.9µM, ELG1 DNA repair inconclusive
CC(=O)Oc1ccc2nc(/C=C/c3ccc(C=O)cc3)oc(=O)c2c1	none (no result: VP16 counter, RORg inh)
COc1ccc(/C=N/Nc2nc(Nc3ccccc3)nc(N3CCCC3)n2)cc1	RORg inh 2.8µM, ELG1 DNA repair inconclusive
O=c1c(/C=N/OCc2ccc(Cl)cc2Cl)c[nH]n1-c1cccc(Cl)n1	VP16 counter 20µM, RORg inh 12.6µM, ELG1 DNA repair inconclusive
Cn1nc(-c2ccc(Cl)cc2)c2cc(C(=O)N3CCN(c4ccccc4)CC3)sc21	ELG1 DNA repair inconclusive
C/C(CCC(=O)OC[C@@H]1O[C@H](C#Cc2ccccc2)C=C[C@@H]1Oc1ccc(C)cc1)=N/OC[C@@H](O)COCc1ccco1	none (no result: TSHR antagonist, ELG1 DNA repair)
CC(C)(C)OC(=O)N[C@@H](Cc1ccccc1)c1nnc(S(=O)(=O)Cc2ccccc2)o1	VP16 counter 4.5µM, RORg inh 4.5µM
Cn1cccc1CNC(=S)Nc1ccccc1F	RORg inh 13µM
Cc1cc(C)c2oc(-c3ccc(C)c(NC(=S)NC(=O)c4cccs4)c3)nc2c1	VP16 counter inconclusive, RORg inh 2µM
COCCn1c(N/N=C(C)/C=C/c2ccccc2)nc2c1c(=O)[nH]c(=O)n2C	ELG1 DNA repair 4.6µM
O=C(Nc1cnc2sccn2c1=O)c1ccccc1Cl	VP16 counter inconclusive, RORg inh 7.1µM, ELG1 DNA repair inconclusive
COc1ccccc1/C=C\C(=O)NCC(=O)N/N=C/c1cccc(OC)c1O	VP16 counter 7.1µM, RORg inh 4.5µM
COc1cc(NC(=S)NC(=O)c2ccccc2F)ccc1NC(=O)c1cccs1	RORg inh inconclusive
O=C(Nc1ccc(S(=O)(=O)N2CCOCC2)cc1)c1ccc([N+](=O)[O-])o1	VP16 counter inconclusive, ELG1 DNA repair inconclusive
COC(=O)CC1(C(=O)OC)Oc2ccc(Br)cc2C(=O)N1c1cccc(Cl)c1Cl (stereo not drawn)	ELG1 DNA repair inconclusive
CC1CC(C)CN(C(=S)Nc2ccc(SC(F)F)cc2)C1 (stereo not drawn)	VP16 counter 11µM, RORg inh 5µM
Cc1ccccc1OCC(=O)NNC(=S)NC(=O)c1ccco1	VP16 counter inconclusive, RORg inh 12.6µM
O=C(Nc1cccc(S(=O)(=O)N2CCCCC2)c1)c1cc(=O)[nH]c2ccccc12	ELG1 DNA repair 26µM (no result: VP16 counter, RORg inh, FBPA coupling cs)
C=CCN(C(=O)CNC(=O)c1ccco1)C(C(=O)NC1CCCC1)c1ccc(OC)cc1 (stereo not drawn)	none
Cc1cc(NC(=O)CCC(=O)N(CC(=O)NCC2CCCO2)c2cccc(F)c2)no1 (stereo not drawn)	none
COc1cccc(/C=N/NC(N)=S)c1OCc1cccc(Cl)c1	VP16 counter 4µM, RORg inh 2.8µM, ELG1 DNA repair inconclusive
COc1ccccc1CNC(=O)COC(=O)C1CCN(S(=O)(=O)c2ccccc2)CC1	none (no result: VP16 counter, RORg inh, FBPA coupling cs)
COc1ccccc1-c1nnc(SC(C)C(=O)Nc2ccc(C(N)=O)cc2)o1 (stereo not drawn)	none (no result: VP16 counter, RORg inh, FBPA coupling cs)
CCC1(CC)NC(=O)N(CC(=O)OCC(=O)c2ccccc2OC)C1=O	ELG1 DNA repair inconclusive (no result: VP16 counter, RORg inh, FBPA coupling cs)
Cn1c(CNC(=O)CNC(=O)c2ccccc2)cc(=O)n(C)c1=O	none
COC(=O)N1CCC2(CCN(Cc3nccs3)CC2)CC1	none (no result: TSHR antagonist, ELG1 DNA repair)
Cc1cccc(/C=C/c2nc3ccccc3c(=O)[nH]2)c1	ELG1 DNA repair inconclusive
Cn1nc(C(F)(F)F)c(-c2cccc(C(F)(F)F)c2)c1NC(=O)CSCC(=O)O	VP16 counter inconclusive, TSHR antagonist -74
O=C(CSc1nnnn1-c1ccccc1)CC(=O)Nc1ccc(Cl)cc1	ELG1 DNA repair 16.4µM
CC(=O)c1ccc(NC(=O)CCCN2C(=O)COc3ccc(C)cc32)cc1	none
Cc1c(C(=O)N/N=C/c2cccs2)nnn1-c1nonc1N	VP16 counter inconclusive, RORg inh 11µM
Cc1cc(C(=O)NCc2cc(F)cc3c2OCOC3)nn1C	none
Cc1oc2c(c1C(=O)NCc1cccnc1)C(=O)c1ccccc1C2=O	VP16 counter 4.47µM, RORg inh inconclusive, ELG1 DNA repair 1.64µM
COc1cc(/C=C2\CCCc3c2nc2ccccc2c3C(=O)O)cc(Br)c1O	none
COc1ccc(CCNc2cc(C)nc3c(-c4ccccc4)c(C)nn23)cc1OC	ELG1 DNA repair 20.6µM
O=C(C[n+]1cccc(CNC(=O)c2ccc(OC(F)F)cc2)c1)Nc1cc(C(F)(F)F)ccc1Cl	none
CCN1/C(=C\C(C)=O)Sc2ccc(OC)cc21	ELG1 DNA repair 23.1µM
Cc1ccsc1/C=N/NC(=O)c1nnn(-c2nonc2N)c1-c1ccccc1	VP16 counter 20µM, RORg inh 7.1µM, ELG1 DNA repair inconclusive
NS(=O)(=O)c1ccc(NC(=O)COc2cccc3ccccc23)cc1	none
O=C(CN1C(=O)NC2(CCc3ccccc32)C1=O)c1c[nH]c2ccccc12 (stereo not drawn)	none (no result: VP16 counter, RORg inh, FBPA coupling cs)
CC(C)(CNC(=S)NCCc1ccccc1)CNC(=S)NCCc1ccccc1	VP16 counter 8.91µM, RORg inh inconclusive, ELG1 DNA repair inconclusive
O=[N+]([O-])c1cccc(S(=O)(=O)Nc2ccc3cn[nH]c3c2)c1	none (no result: VP16 counter, RORg inh, FBPA coupling cs)
C=CCNC(=O)c1ccc(NC(=O)C2=CSCCO2)cc1	TSHR antagonist -136, ELG1 DNA repair inconclusive
Cc1cc(C)n(-c2nc3ccccc3c(=O)n2OCCOc2ccccc2)n1	VP16 counter 14µM, RORg inh inconclusive
CCC(C)Nc1c2c(nc3c(-c4ccccc4)c(C)nn13)CCC2 (stereo not drawn)	RORg inh 10µM
CC(C)N(Cc1nc(-c2ccccc2)no1)C(=O)c1ccc(Cl)cc1	RORg inh inconclusive
COc1ccc(C(=O)NC(=S)NNC(=O)c2ccc(NC(C)=O)cc2)cc1Br	VP16 counter inconclusive, RORg inh 7.9µM, ELG1 DNA repair inconclusive
CC(=O)c1c(C)oc2c1C(=O)c1ccccc1C2=O	VP16 counter 15.8µM, RORg inh 3.98µM, ELG1 DNA repair 11.6µM, FBPA coupling cs -41.3
CSc1ccccc1OCc1cc(C(=O)NCCC2=CCCCC2)no1	none
N#Cc1ccsc1NC(=O)CSc1ncn[nH]1	none
COc1cccc(Nc2c3c(nc4c(-c5ccccc5)c(C)nn24)CCC3)c1	VP16 counter 3.2µM, RORg inh inconclusive, ELG1 DNA repair inconclusive
Cc1cc(C(=O)N/N=C/C=C/c2ccccc2)n[nH]1	none
